# Rows were chosen to be rich in hits. Some 2.5% of all compounds tested hit in one or more screens of this group.
# Vaccinia Venus: vaccinia inhibition (Venus reporter) | Vaccinia virus Venus reporter expression, fluorescence | 330,000 tested, 0.46% active | AID 720580 | Potency, µM (highest dose often 36.5 µM), hits mostly inhibitors; calls by dose curve; tested in A549 cells; also: nearly all actives have a fitted effect of over 30% in size
# Vaccinia mCherry: vaccinia inhibition (mCherry reporter); 310,000 tested, 0.63% active; Potency, µM (top dose mostly 36.5 µM), most hits filed as inhibitors; Vaccinia virus mCherry reporter infection, fluorescence; calls by dose curve; tested in A549 cells; also: nearly all actives have a fitted effect of over 35% in size
# Lassa entry inh: blocks Lassa virus binding to or entry into cells. AID 540256. Potency, µM (titrated, usually from 37.9 µM), most hits filed as inhibitors. Lassa virus pseudotype entry inhibition, cell reporter. 300,000 tested, 1.2% active; calls by dose curve; tested in HEK293 cells; also: nearly all actives have a fitted effect of over 50% in size
# MARV entry inh: blocks Marburg virus binding to or entry into cells. Marburg virus pseudotyped entry inhibition, cell reporter. Potency, µM (highest dose often 37.8 µM), actives largely listed as inhibitors. 300,000 tested, 1.8% active; calls by dose curve; tested in HEK293 cells
# Numbers stand for hits; i = inactive; ? = inconclusive; nt = no result given; ! = not active in a repeat; [ ] = dose if it differs, or a comment.
SMILES,Vaccinia Venus,Vaccinia mCherry,Lassa entry inh,MARV entry inh
Cc1ccc(S(=O)(=O)N2CCN(C(=O)CCc3nc4ccccc4c(=O)[nH]3)CC2)c(C)c1,?,i,?,i
Cc1nn(C)cc1CN1CCOc2ccc(CN3CCC(Oc4cccnc4)CC3)cc2C1,i,i,nt,nt
CC(=O)OCc1cnc(C)c2oc(=O)c(C(=O)Nc3cc(F)ccc3C)cc12,i,i,i,i
COCCCC/C(=N\OCCN)c1ccc(C(F)(F)F)cc1,i,i,6.51µM,10µM
O=C(/C=C/c1cccs1)N1CCc2ccccc21,i,i,?,8.2µM
CC(C)(C)c1ccc(OCCC(=O)Nc2cccc(S(=O)(=O)NC3=NCCCCC3)c2)cc1,i,i,10µM,?
Cc1cc(C)nc(-n2ncc3c2CC(c2ccccc2)CC3=O)n1 (stereo not given),i,i,?,i
Nc1ccccc1C#CC(=O)c1ccccc1,22µM,?,nt,nt
Cc1ccc(Cn2c(=N)n(CC(O)COc3ccccc3)c3ccccc32)cc1 (stereo not given),?,?,?,16µM
COc1ccccc1/C=C/c1cncc(/C=C/c2ccccc2OC)c1,i,?,nt,nt
CC(=O)Nc1ccccc1OCCOc1ccc(Br)cc1,i,13µM,?,?
C=CCc1cc(Cl)ccc1OCCCNC(C)CC (stereo not given),i,i,?,2.9µM
COc1ccc2c(c1)c(CC(=O)Nc1ccc(C(C)=O)cc1)c(C)n2C(=O)c1ccc(Cl)cc1,i[7.34 µM],i[7.34 µM],?,?
Cc1ccc2[nH]c(=O)c3cc(C(=O)N(CCCOC(C)C)Cc4ccco4)sc3c2c1,?,?,nt,10µM
Cc1ccc(CN2C3CCCC2CC(NC(=O)c2ccc(F)cc2)C3)cc1 (stereo not given),i,i,i,7.1µM
Cc1ncsc1C(=O)N1N=C2/C(=C/c3ccccc3)CCCC2C1c1ccccc1 (stereo not given),i,i,?,11µM
O=C(C[C@H]1C(=O)N(Cc2ccccc2)C[C@@H]1Cc1ccccc1)Nc1ccccc1,i,i,16µM,nt
C[C@@H]1O[C@@H](O[C@@H]2C=C3CCC4C(CC[C@]5(C)[C@@H](c6ccc(=O)oc6)CC[C@]45O)[C@@]3(C)CC2)[C@H](O)[C@H](O)[C@H]1O (stereo not given in full),0.631µM,?,nt,nt
CCOC(=O)N1CCc2cc(OC)c(OC)c3c2c1cc1cc(OC)c(OC)cc13,?,i,?,7.9µM
Cc1c(C)c2ccc(OCc3ccc(C(=O)O)o3)c(C)c2oc1=O,nt,nt,4.1µM,?
Cc1cc(C)n(CCC(=O)N/N=C/c2ccc(O)cc2O)n1,?,20µM,?,13µM
NC(=O)c1cc(-c2ccc(F)cc2)cc(-c2ccncc2)c1N,nt,nt,i,nt
O=c1c2c3c(sc2n(CCN2CCCCC2)c(=O)n1Cc1ccco1)CCCCC3,nt,nt,i,16µM
CN(C)c1ccc(/C=C/c2ccnc3ccc(-c4ccccc4)cc23)cc1,i,i,nt,nt
CC(=O)OC[C@H]1O[C@H](CC=NO[C@@H](C)CN2CCCc3nc(C)c(C)cc32)C=C[C@@H]1OC(C)=O,nt,nt,nt,i
SMILES,Vaccinia Venus,Vaccinia mCherry,Lassa entry inh,MARV entry inh
C=C1C(=O)O[C@@H]2C[C@@H](C)[C@@H]3C=CC(=O)[C@@]3(C)[C@@H](O)[C@H]12,10µM!,?,nt,nt
CCc1nc2cc(C(=O)N3CCC[C@H]3C(=O)OC)cc(NC(=O)c3ccccc3OC)c2n1C,i,i,nt,nt
c1ccc2c(c1)nc(NCc1ccc3c(c1)OCO3)n2CCN1CCOCC1,nt,nt,i,i
Cc1oc2c(c1C(=O)c1ccccc1)C(=O)C(=O)c1ccccc1-2,?,nt,10µM,?
CCN(CC)CCNc1nc(-n2nc(C)cc2C)nc2sc3c(c12)CC(C)(C)OC3,?,?,7.9µM,?
CN(C)S(=O)(=O)c1cccc(NC(=S)N/N=C/c2cc(Br)ccc2O)c1,?,?,?,10µM
Cc1ccc2nc(SCC(=O)N3CCC4(CC3)CC4C(=O)Nc3ccc(F)c(F)c3)[nH]c2c1 (stereo not given),i,i,nt,nt
CC(=O)Nc1ccc(CNc2nc(NC(C)C)nc3cc(-c4ccccc4)sc23)cc1,11µM,?,nt,nt
CCOC(=O)C(O)(c1ccc(NC(=S)NC(=O)c2ccc(Cl)cc2Cl)c(C)c1)C(F)(F)F (stereo not given),?,?,10µM,?
CCN(CC)CCN(Cc1cc2ccc(C)c(C)c2[nH]c1=O)C(=S)NCc1ccco1,i,i,5.62µM,?
S=C(NCc1ccco1)N/N=C/c1ccncc1,i,i,i,i
COc1cccc(NC(=O)c2ccccc2OCC(=O)Nc2ccc(Br)cc2)c1,i,i,nt,nt
CC(C)[C@H]1C(C#N)=C(N)Oc2n[nH]c(C(C)(C)C)c21,nt,nt,nt,i
CC(/C=C/c1cccc([N+](=O)[O-])c1)=N/NC(=O)c1cccnc1,i,i,i,i
CCCNC(=O)OC[C@H]1O[C@H](CCON=CC[C@@H]2C=C[C@H](OC(C)=O)[C@@H](COC(C)=O)O2)C=C[C@H]1Oc1ccc(OC)cc1,nt,nt,i,i
CC(C)(C)NC(=O)C(c1ccco1)N(C(=O)Cn1nnc(-c2ccc(F)cc2)n1)c1cccc(F)c1 (stereo not given),i,i,i,i
COc1cc2c(NC3CCN(C)CC3)nc(N3CCCCC3)nc2cc1OCCOCCN1CCCC1,10µM,?,nt,nt
CC1=NNC(=O)/C1=C\c1cn(-c2ccccc2)nc1-c1ccc(Cl)cc1,8.9µM,10µM,?,?
CCCCn1c(/C=N/Nc2nc3ccccc3[nH]2)nc2ccccc21,11.2µM,?,?,?
COCc1c(C(=O)N2CCN(C(C)C)CC2)cnn1-c1nccc(-c2cc(C)sc2C)n1,i,i,nt,nt
Cc1oc(-c2cc(F)ccc2F)nc1CN1CCN(c2ncnc3ccccc23)CC1,?,i,nt,nt
Cc1ccc(C(=O)Nc2cccc(-c3nc(CNC(=O)[C@@H]4C[C@@H](C)NC(=S)N4)c(C)o3)c2)s1,i,i,nt,nt
CC(C)(C)c1ccc(O[C@@H]2[C@H](O)CO[C@H]2C=CC#Cc2ccccc2)cc1,nt,nt,nt,i
O=C(Nc1nc2c(F)cc(F)cc2s1)c1ccco1,i,i,nt,nt
CN(C)c1ccc(N/C=C/C(=O)c2ccco2)cc1,i,i,?,3.66µM
SMILES,Vaccinia Venus,Vaccinia mCherry,Lassa entry inh,MARV entry inh
CC(C)=C1CCC(C)CC1=NNC(N)=S (stereo not given),i,i,?,i
COc1cccc(C2(CSc3nnc(-c4cc(OC)c(OC)c(OC)c4)o3)OCCO2)c1,i,nt,11.2µM,i
N=c1n(CCN2CCCCC2)c2ccccc2n1CC(O)COc1ccccc1 (stereo not given),i,i,?,?
COc1ccc(/C=C/C(=O)NCC2Cc3cc(Cl)cc(-c4ncccn4)c3O2)cc1 (stereo not given),i,i,nt,nt
c1ccc(Nc2nc(Nc3ccccc3)nc(N3CCNCC3)n2)cc1,i,?,i,6.3µM
CC(C)(C)NC(=O)C[C@H]1C[C@H](C(=O)N2CCOCC2)[C@@]2(CCC3CCCC3)c3[nH]c4cc(-c5ccco5)ccc4c3CCN2C1=O,10µM,?,nt,nt
Cc1noc(C)c1CC(=O)N1CCOc2c(cc(-c3nc4ccccc4s3)cc2OC2CCOC2)C1 (stereo not given),i,i,nt,nt
Cc1ccc(Cl)cc1N1CCN(C(=O)c2cn(C3CCCCC3)c(=O)c3c2c2ccccc2n3C)CC1,i,i,?,?
CCCS(=O)(=O)N1CCN(Cc2ccc3c(c2)c2ccccc2n3CC)CC1,?,?,?,10µM
CCCCN(CCC#N)c1ccc(/C=C/c2ccnc3ccccc23)cc1,i,?,nt,nt
CC12CNCC(C)(CN(C(c3ccccc3)c3ccccc3)C1)C2,i,nt,20µM,?
O=C(c1ccc2c(Cl)c3c(nc2c1)CCCC3)N1CCN(c2ccccc2)CC1,i,i,i,i
CC(C)C[C@@H](CN=[N+]=[N-])N1CCN(CCc2ccccc2)CCC1=O,i,i,nt,nt
Cc1ccc(NS(=O)(=O)c2ccc(Cl)c(C(=O)Nc3ccccc3-c3nc4ccccc4[nH]3)c2)cc1C,10µM,?,?,?
O=C(CN1Cc2ccccc2OC(c2ccsc2)C1)NCc1ccc2c(c1)OCO2 (stereo not given),i,i,nt,nt

# Screens: PubChem, National Center for Advancing Translational Sciences (NCATS)
